Data reported in PubChem BioAssay AID1619 (SRMLSC, 2009).
Among all 220,000 compounds or so, about 830 (0.38%) were called active.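 The calls were made as follows: active = compound inhibiting the enzyme by more than half at any dose during confirmatory dose-response retesting; inconclusive = strong single-dose inhibitors picked by rank but not retested; inactive = the rest.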 The list is a sample of the results. Potency and affinity values are given separately.

Molecular target: Leucine aminopeptidase (Plasmodium falciparum (isolate 3D7)) (UniProt Q8IL11)
Experiment: P. falciparum M17LAP inhibitors, primary screen, biochemical, fluorogenic H-Leu-NHMec substrate, 1536-well (AID 1619);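 also: plate controls were full reaction with DMSO carrier for no effect and no enzyme background for full effect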
Conditions: recombinant M17LAP, H-Leu-NHMec fluorogenic kinetic assay; at 30 µM; stronger effect = higher value

Leucine aminopeptidase (Plasmodium falciparum (isolate 3D7)), sequence (Q8IL11 whole entry, looked up): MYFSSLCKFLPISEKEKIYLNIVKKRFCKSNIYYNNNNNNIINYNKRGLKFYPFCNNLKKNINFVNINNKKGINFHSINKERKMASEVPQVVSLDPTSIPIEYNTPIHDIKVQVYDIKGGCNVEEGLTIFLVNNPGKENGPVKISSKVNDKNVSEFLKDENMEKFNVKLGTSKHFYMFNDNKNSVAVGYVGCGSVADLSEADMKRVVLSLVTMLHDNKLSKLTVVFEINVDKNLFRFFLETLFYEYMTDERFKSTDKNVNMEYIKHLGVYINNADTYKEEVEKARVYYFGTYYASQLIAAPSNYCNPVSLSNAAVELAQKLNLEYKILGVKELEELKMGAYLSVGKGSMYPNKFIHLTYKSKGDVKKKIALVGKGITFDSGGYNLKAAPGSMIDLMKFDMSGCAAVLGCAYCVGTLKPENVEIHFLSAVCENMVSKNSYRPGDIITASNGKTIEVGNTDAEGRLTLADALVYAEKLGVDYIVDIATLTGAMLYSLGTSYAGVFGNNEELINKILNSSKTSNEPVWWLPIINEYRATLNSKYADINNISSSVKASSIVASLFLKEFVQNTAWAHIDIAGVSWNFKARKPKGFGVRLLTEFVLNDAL

inhibition, inactive:
CC(OC(=O)c1cn(-c2ccccc2)nc1-c1cccnc1)C(N)=O (stereo unspecified) 1.32%
O=C(COC(=O)c1ccc(S(=O)(=O)NCc2ccco2)cc1)Nc1ncc(Cl)cc1Cl -2.24%
N/C(Cc1ccc(Cl)cc1Cl)=N\OC(=O)c1ccccc1 0.73%
COc1ccc(OCc2cccc(C(=O)O)c2)cc1 53.7%
CCOc1ccc(OCc2cccc(C(=O)N(CC)CC)c2)cc1 -4.73%
O=C(Nc1ccc(C(=O)O)cc1)/C(=C\c1ccco1)NC(=O)c1ccccc1 45.7%
CN(C(=O)CSCC(=O)O)C1CCCCC1 -10.4%
CCOC(=O)/C(N=Nc1ccc(Cl)cc1)=C(/O)c1ccc([N+](=O)[O-])cc1 3.08%
Nc1[nH]ncc1-c1ccccc1 -3.57%
Nc1[nH]ncc1-c1ccc(F)cc1 55.5%
COC(=O)c1cc(C(=O)OC)n(Cc2ccc(Br)cc2)n1 -9.56%
CC(=O)c1c(C)[n+]([O-])c2ccc3c(non3O)c12 10.2%
C[n+]1c(/C=C/c2ccc3c(c2)OCO3)ccc2ccccc21 0.47%
CC[n+]1ccc(/C=C/c2ccc(N(C)C)cc2)c2ccccc21 50.7%
CN(C)c1ccc(/C=C/c2ccc3c4ccccc4ccc3[n+]2-c2ccccc2)cc1 13.1%
CC[n+]1ccccc1/C=C/c1ccc(N(C)C)cc1 56.5%
C=CC(C)(C)c1cc2cc3ccoc3cc2oc1=O 3.93%
Cc1nc(C)c(-c2ccn(S(=O)(=O)c3ccc(Cl)cc3)n2)o1 -15.8%
Cc1ccc(OCc2ccc(C(=O)NN)o2)c([N+](=O)[O-])c1 -2.38%
COC(=O)c1ccc(COc2ccc(C)cc2[N+](=O)[O-])o1 5.81%
CCN1CCN(CCn2c(=S)[nH]c3cc4c(cc3c2=O)OCO4)CC1 10.8%
COc1ccc(C2CCN(CC(=O)N(C)C)CC2O)cc1 (stereo unspecified) -0.46%
Cc1ccccc1NC(=O)COC(=O)c1c[nH]c(=O)[nH]c1=O -3.99%
CN(c1ccccc1C(=O)N1CCN(c2cccc(Cl)c2)CC1)S(C)(=O)=O -10.5%
O=C1CC(=O)C(n2cncn2)C(c2cccc(Cl)c2)C1 (stereo unspecified) -45.4%
O=C1CC(=O)C(n2cncn2)C(c2ccc(Cl)cc2)C1 (stereo unspecified) 41.7%
NC(=O)COc1ccccc1/C=C1/SC(=O)N(CC(=O)N2CCc3ccccc3C2)C1=O -2.36%
CCOc1cc(/C=C2\SC(=Nc3ccc(F)cc3)N(c3ccc(F)cc3)C2=O)ccc1OCC(=O)O 42.8%
CCOc1c(Br)cc(/C=C2/SC(=O)N(CC(=O)N3CCCC3)C2=O)cc1OC -3.92%
CCOc1ccc(C(=O)NCC(=O)N2CCc3ccccc3C2)cc1OCC -4.26%
COc1cccc(/C=C2/SC(=O)N(C)C2=O)c1OCc1ccc(C(=O)O)cc1 25.1%
COc1cc(/C=C2\SC(=Nc3ccc(F)cc3)N(c3ccc(F)cc3)C2=O)ccc1OCC(=O)O 38.3%
COC(=O)COc1ccc(/C=C2/SC(=O)N(CC(=O)N3CCCC3)C2=O)cc1Br 14.7%
COC(=O)COc1cc(Br)c(/C=C2/SC(=O)N(CC(=O)N3CCCC3)C2=O)cc1OC 26.7%
COC(=O)c1cccc(NC(=O)Cc2nc(-c3ccccc3)sc2-c2ccc(C)cc2)c1 1.12%
COc1ccc(CN2CCN(C)CC2)cc1OCc1ccccc1 -2.4%
Cc1ccc(C(=O)N2CCSC2=S)cc1 8.96%
CCc1nc(Sc2nc(C)cc(C)n2)c2oc3ccccc3c2n1 -4.31%
CCOC(=O)c1ccc(S(=O)(=O)NNC(=O)COc2ccccc2C)cc1 -5.37%
O=C(CSc1nnc(CN2CCCCCC2=O)n1-c1ccccn1)NCC(F)(F)F -5.65%
C/C(=C\c1ccccc1)CN1CCC(C(=O)N2CCC(C)CC2)CC1 1.41%
COCc1nnc(NC(=O)c2cc(C(=O)OC)cc([N+](=O)[O-])c2)s1 6.44%
COCCSc1nnc(NC(=O)c2ccc([N+](=O)[O-])cc2)s1 -6.15%
CCc1nn(-c2ccccc2)c(N)c1-c1ccc(OC)c(OC)c1 1.87%
CSc1ccc(/C=C/c2ccc3cccc(O)c3n2)cc1 14.9%
COc1cc(/C=C/c2ccc3cccc([N+](=O)[O-])c3n2)ccc1OCC(=O)O 20.7%
O=[N+]([O-])c1ccc(/C=C/c2ccc3cccc([N+](=O)[O-])c3n2)cc1 -6.24%
COC(=O)c1ccc(/C=C/c2ccc3cccc(OC)c3n2)cc1 0.52%
CCCn1nnc(NC(=O)c2ccco2)n1 -183%
CCC(C)n1c(SCC(=O)NC(=O)Nc2ccc3c(c2)OCCO3)nc2ccccc2c1=O (stereo unspecified) -1.6%
CCOC(=O)c1cn2nc(Oc3ccc(OC)cc3)ccc2n1 9.2%
CCCCCOC(=O)NC1CCS(=O)(=O)C1 (stereo unspecified) -3.96%
CCOC(=O)C1(CCSC)NC(c2ccco2)C2C(=O)N(CC)C(=O)C21 (stereo unspecified) 5.79%
CC(C)C(=O)NCCc1c[nH]c2ccccc12 3.48%
CCC(=O)NCCc1c[nH]c2ccccc12 -4.01%
CSc1n[nH]c(=O)n1-c1ccc(Cl)cc1 -4.84%
Cc1sc(NC(=O)c2ccc(Cl)s2)c(C(N)=O)c1C -3.24%
O=[N+]([O-])c1ccc(Sc2ccccn2)nc1 6.7%
O=[N+]([O-])c1ccc(Sc2ccccc2)nc1 -3.15%
Cc1ccc2oc(=O)c3cnn(CC(=O)NCCc4ccsc4)c3c2c1 11.8%
CCOC(=O)Cn1nnnc1CN(Cc1ccc(OC)cc1)Cc1cc2cc(CC)ccc2[nH]c1=O 7.13%
